Data: ChEMBL document CHEMBL3988442, “University of Dundee, Small-Polar-MMV Screening Library” (2021)
The campaign covered roughly 38,000 compounds. About 1,200 (3.2%) showed an effect of 50% or more. The median lay at about -58%. The list comes from a sample in which strong results are over-represented; it also holds similar structures and randomly drawn compounds.

Tested on: Plasmodium falciparum
Experiment: Calibr Malaria Delayed Death Assay SOP
Format: functional, organism-based
Design: scale not given: in the data most compounds retested in dose-response had high values
Details: concentration 4.99e-06 (unit not given; other assays of the set use mol/L)

| SMILES | Percent Effect [%] |
| --- | --- |
| CN1CCc2nc3c(c(N)c2C1)CCCN3C | -6.547 |
| CNC(=O)CCN(C)CC1(c2ccc(Br)cc2)CC1 | 86.7 |
| c1cc(CN2CCCC2)ccc1CNc1cncc2nnnn12 | -34.44 |
| CC(=O)c1ccc(NC(=O)C(NC(=O)Nc2ccccc2)C(C)C)cc1 (configuration not stated) | -29.84 |
| CCN1C[C@@H]2[C@@H](OC)CCN(S(=O)(=O)c3cccnc3)[C@@H]2C1.O=C(O)C(F)(F)F.O=C(O)C(F)(F)F | -23.75 |
| COC1CCCN(C2CCN(c3cccc(-c4csc(C)n4)c3)CC2)C1 (configuration not stated) | -26.41 |
| O=C(CCN1CCc2[nH]nc(C(F)(F)F)c2C1)Nc1ccccc1 | -17.85 |
| CN(C)[C@H]1CCCCN(Cc2ccccc2Cn2cccn2)C1 | 49.71 |
| CC(C)n1cnnc1CCNCc1cn(CCC(N)=O)c2ccccc12 | -17.79 |
| Cc1ncccc1C(=O)Nc1cccc(OCC(F)F)n1 | -105.7 |
| CC(Nc1ccc(Br)cc1)c1nc(C2CC2)no1 (configuration not stated) | -70.57 |
| CCC(C)N(Cc1ccc(C)cc1)Cc1c[nH]c(C)n1 (configuration not stated) | 77.78 |
| Cn1cc(CN2CC[C@@H](O)[C@@H]2Cc2ccccc2)cn1 | -45.02 |
| CN(C)C(=O)Cc1nc(CN2CCCCC2Cn2cccn2)cs1 (configuration not stated) | -103.2 |
| O=C(O)C(F)(F)F.O=C(O)C(F)(F)F.c1cncc(-c2ncnc3c2CCN(Cc2ccsc2)CC3)c1 | -128.4 |
| CCC(CO)NCc1ccc(-c2ccc(Br)cc2)o1.Cl (configuration not stated) | 45.11 |
| O=C(NC1CC1)C1CCCN(c2cccc(C(F)(F)F)n2)C1 (configuration not stated) | 11.64 |
| CC(C)CNC(=O)CSC1CCc2ccccc2NC1=O (configuration not stated) | -170.7 |
| CC(C)N(C)Cc1cnc2n1CCN(CCc1ccccc1)C2.O=C(O)C(F)(F)F.O=C(O)C(F)(F)F | 0.4179 |
| CCCc1noc(CN2CCC(C(=O)Nc3cnn(CC)c3)CC2)n1 | -105 |
| CCCc1nnsc1C(=O)NCC(O)c1ccc(SC)cc1 (configuration not stated) | -63.08 |

| SMILES | Percent Effect [%] |
| --- | --- |
| COc1cccc2c1OCC(Cc1cc(C(N)=O)ccn1)C2 (configuration not stated) | -54.91 |
| CN(Cc1cn(C2CCNCC2)nn1)CC1CCCO1 (configuration not stated) | -84.49 |
| CCN(CC)Cc1nnc2sc(-c3cc(C(C)C)[nH]n3)nn12 | -70.51 |
| O=S(=O)(NCCN1CC=CC1)c1ccc(Cl)cc1 | 75.13 |
| CN(C)C1Cc2ccccc2N(S(=O)(=O)c2cccc(C#N)c2)C1 (configuration not stated) | 75.93 |
| O=C(Nc1cccnc1)NC1CCN(c2ccccc2OC(F)F)C1 (configuration not stated) | 16.84 |
| Cc1nc(NC(=O)c2c(-n3cnnn3)sc3c2CCC3)sc1C | -110.9 |
| CN1C(Cn2cccn2)C[C@@H]2CN(C(=O)c3cccc(C#N)c3)CC[C@@H]21.O=C(O)C(F)(F)F.O=C(O)C(F)(F)F (some centres not stated) | -96.07 |
| Cc1cc(C)nc(Nc2cccc(C3CCCN(CCO)C3)n2)n1 (configuration not stated) | 10.75 |
| CN1CC2(CCN(CC3CC3)CC2)COc2ccccc2S1(=O)=O.O=C(O)C(F)(F)F | 52.41 |
| CN(C)CCN1CCN(Cc2cccc(C#N)c2)Cc2cccnc21.O=C(O)C(F)(F)F.O=C(O)C(F)(F)F.O=C(O)C(F)(F)F | 65.04 |
| COc1ccccc1NCC(=O)NCc1scnc1C | -101.9 |
| COc1ccccc1N1CCC(CNC(=O)N(C)Cc2ccco2)C1 (configuration not stated) | -114.8 |
| c1ccc(-c2nc3c(c(NCc4n[nH]c5c4CCC5)n2)CCNC3)cc1 | 89.28 |
| CCC(=O)N1CCC(c2cncc(Oc3cccnc3)n2)CC1 | -187.7 |
| CC(C)Oc1ccc(C(=O)N2CCCC2c2cnn(C)c2)cn1 (configuration not stated) | -40.89 |
| CCC(NCc1ccccc1C)c1ccccc1OCC(=O)NC (configuration not stated) | 78.75 |
| CN(Cc1ccco1)C[C@H]1OC[C@@H]2CCN(Cc3ccsc3)C[C@@H]21.O=C(O)C(F)(F)F.O=C(O)C(F)(F)F | 65.82 |
| CCCS(=O)(=O)N1CC[C@@H]2[C@@H]1CC(=O)N2Cc1csc(C)n1 | -243.1 |
| COc1ccc2c(c1)C(NCCc1ccccn1)CCCO2 (configuration not stated) | 57.17 |
| CN1CCc2c1nc1c(c2N)CCC1 | -63.1 |

| SMILES | Percent Effect [%] |
| --- | --- |
| CC(C)Cc1cc(-c2cc(-c3ccc[nH]3)nc(N)c2C#N)n[nH]1 | 60.25 |
| O=C(CC1CC1)N1CCO[C@H]2[C@H](OCCCn3cccn3)CC[C@@H]21.O=C(O)C(F)(F)F | -14.73 |
| Cc1ccccc1N1CCN(CCS(=O)(=O)c2ccc(Br)cc2)CC1 | -132.7 |
| COCCN(CC1CCCN(C2Cc3ccccc3C2)C1)C(=O)CSC (configuration not stated) | -1.59 |
| O=C(CN1CCCC1Cn1cncn1)NCC1(c2ccccc2)CC1 (configuration not stated) | -28.68 |
| CN(Cc1ccccc1)c1ncccc1CNC1CCSCC1 | 25.77 |
| Cc1ccc2[nH]c(-c3cn(C4CCNCC4)nn3)nc2c1C | 85.1 |
| c1ccc2oc(CCCN3CCc4cncnc4C3)nc2c1 | -82.49 |
| CCn1cc(CN2CCN(Cc3cccc(OC)c3)C(=O)C2)cc1C#N | 47.6 |
| CC(C)n1cnnc1C1CCCN(S(=O)(=O)CC2CCCC2)C1 (configuration not stated) | -66.23 |
| Cc1ccc(CN2CCc3ncnc(OC(C)C)c3CC2)s1.O=C(O)C(F)(F)F | -2.65 |
| CCC(CNC(=O)CNC(C)=O)Oc1cccc(F)c1 (configuration not stated) | 84.82 |
| CCN(C)C[C@@H]1CN(Cc2cccc(O)c2)C[C@@H]1CO | -20.19 |
| Cc1cc(C)nc(N2CCCC(C(=O)Nc3n[nH]c(C(C)C)n3)C2)n1 (configuration not stated) | -27.75 |
| CCc1nc(CN(C)CC(=O)OC(C)(C)C)cs1 | -47.19 |
| Cc1cc(C)n(C2CCCN(C(=O)Cc3cccs3)C2)n1 (configuration not stated) | -45.18 |
| CN1CCN(c2nccc(-c3cncnc3C3CCCCC3)n2)CC1 | 60.54 |
| OCCN1CCC(CNCc2cn(-c3ccccc3)nn2)CC1 | -75.43 |
| CCn1cnnc1CNC(=O)N1CCN(CC(C)C)CC1 | -55.6 |
| CN(C)C(=O)c1cnc2n1CCN(Cc1cccc(C#N)c1)C2.O=C(O)C(F)(F)F | -58.91 |
